{"source": "PubChem BioAssay (NCATS)", "key": {"[1]": {"test": "Cell Viability - LYMP2-026 (AID 989); note: % is set by controls: 0 for no effect and ±100 for the full control effect; nearly all actives have a fitted effect of over 50% in size", "procedure,_shortened": "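Concentration-dependent loss of intracellular ATP in human lymphoblastoid cells after 24 hr at 37 C, quantified by luciferase luminescence. AC50 derived from standard Hill equation.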"}, "[2]": {"test": "Cell Viability - LYMP1-002 - Assay at 24 hr (AID 993); note: % is set by controls: 0 for no effect and ±100 for the full control effect", "procedure,_shortened": "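qHTS, LYMP1-002 lymphoblastoid, 24 h cpd, 37 C, CellTiter-Glo ATP luminescence; AC50 via Hill eq.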"}, "[3]": {"test": "Cell Viability - LYMP1-002 - Assay at 40 hr (AID 994);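 note: 0% = DMSO only and full inhibition = 92 µM tetraoctylammonium bromide; nearly all actives have a fitted effect of over 60% in size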", "procedure,_shortened": "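Viability in the human lymphoblastoid line was measured as intracellular ATP via CellTiter-Glo after 40 hr compound exposure. Tetraoctylammonium bromide served as positive control.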"}, "[4]": {"test": "qHTS Assay for Lipid Storage Modulators (AID 1519; calls by dose curve; for activity change, negative = inhibition: % is set by controls: 0 for no effect and ±100 for the full control effect)", "conditions": "Drosophila S3 cells, BODIPY lipid droplet/cell ratio, laser cytometry, cells loaded with oleic acid", "procedure,_shortened": "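Cells seeded at 5,000 per well were treated with compounds over a concentration series and loaded with oleic acid (400 uM, as added). Lipid droplet fluorescence (488 nm excitation, 500-530 nm channel) was read by laser-scanning cytometry and normalized to 20 uM Triacsin C.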"}, "[5]": {"test": "qHTS Assay for Identification of Small Molecule Inducers of Hypoxia Response (AID 2120; active = well fitted curve in the direction sought with a large enough effect in the signal ratio, with a control signal flat, not every such curve was filed as active; the % refers to the signal ratio; note: 0% is about no effect)", "procedure,_shortened": "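Induction of beta-lactamase reporter activity was measured in CellSensor HRE-bla ME-180 cells after 17 h compound treatment at 37 degrees C, using CCF4 substrate and the 460nm/530nm emission ratio to derive AC50 values.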"}, "[6]": {"target": "Lysosomal alpha-glucosidase (Homo sapiens) (UniProt P10253)", "test": "Confirmation of Inhibitors and Activators of Purified Human alpha-Glucosidase (AID 2115; active = well fitted curve in either direction with a large enough effect)", "procedure,_shortened": "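Purified human enzyme (4 nM) with 4-methylumbelliferyl-alpha-D-glucopyranoside (400 uM), compounds up to 77 uM, in citrate/phosphate buffer pH 5.0 with 0.005% Tween-20. After 20 min at RT, stopped at pH 10; fluorescence ex 365/em 440 nm; AC50 from Hill fits.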"}, "[7]": {"target": "Alpha-galactosidase A (Homo sapiens) (UniProt P06280)", "sequence (P06280 whole entry, looked up)": "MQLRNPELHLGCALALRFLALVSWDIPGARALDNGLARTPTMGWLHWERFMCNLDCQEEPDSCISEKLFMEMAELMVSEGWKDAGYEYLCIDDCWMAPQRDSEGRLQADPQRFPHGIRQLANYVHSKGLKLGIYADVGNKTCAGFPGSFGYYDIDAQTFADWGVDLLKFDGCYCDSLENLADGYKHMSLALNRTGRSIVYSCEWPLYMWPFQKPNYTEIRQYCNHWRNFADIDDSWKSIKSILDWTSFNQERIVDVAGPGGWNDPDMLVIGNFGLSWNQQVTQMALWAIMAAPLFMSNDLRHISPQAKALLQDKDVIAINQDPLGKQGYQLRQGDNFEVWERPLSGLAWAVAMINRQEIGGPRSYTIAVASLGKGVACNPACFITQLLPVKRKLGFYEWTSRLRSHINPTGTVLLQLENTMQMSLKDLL", "test": "Counterscreen for Glucocerebrosidase Inhibitors: qHTS Assay for Human alpha-Galactosidase at pH 4.5 (AID 992); note: 0% is about no effect", "procedure,_shortened": "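Read-out is 4-methylumbelliferone fluorescence (365 nm excitation, 440 nm emission) after a pH 10 NaOH/glycine stop. Reactions held 2 nM enzyme and 80 uM substrate at pH 4.5 for 20 min at room temperature.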"}, "[8]": {"target": "alpha-glucosidase (Oryza sativa, rice) (UniProt Q653V4)", "test": "Counterscreen for Glucocerebrosidase Inhibitors: qHTS Assay for Rice alpha-Glucosidase at pH 5.0 (AID 997);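 note: 0% = full activity with enzyme and -100% = basal without enzyme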", "procedure,_shortened": "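Rice alpha-glucosidase (4 nM final) with 400 uM 4-methylumbelliferyl-alpha-D-glucopyranoside in citrate buffer pH 5.0, 20 min at room temperature, stopped at pH 10; fluorescence 365/440 nm, compounds 0.7 nM–77 uM, AC50 from Hill fits.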"}, "[9]": {"target": "DNA repair nuclease/redox regulator APEX1 (Homo sapiens) (UniProt P27695)", "sequence (P27695 whole entry, looked up)": "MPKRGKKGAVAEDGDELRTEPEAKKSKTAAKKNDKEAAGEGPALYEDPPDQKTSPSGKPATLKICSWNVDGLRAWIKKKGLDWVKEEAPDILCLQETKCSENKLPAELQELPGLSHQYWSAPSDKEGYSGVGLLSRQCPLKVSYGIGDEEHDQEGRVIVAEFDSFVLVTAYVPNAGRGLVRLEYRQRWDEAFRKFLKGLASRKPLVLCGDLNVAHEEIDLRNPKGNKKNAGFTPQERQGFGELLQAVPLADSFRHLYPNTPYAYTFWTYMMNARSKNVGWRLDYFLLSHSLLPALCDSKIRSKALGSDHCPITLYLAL", "test": "qHTS Validation Assay for Inhibitors of the Human Apurinic/apyrimidinic Endonuclease 1 (APE1) (AID 1705;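 note: TAMRA fluorescence gain over two minutes as APE1 cuts a quenched THF abasic duplex; % is set by controls: 0 for no effect and ±100 for the full control effect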)", "procedure,_shortened": "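Substrate: 50 nM final fluorophore/quencher THF-abasic duplex. Enzyme preincubated with compounds 15 min, RT. Progress derived from fluorescence difference, third minus first kinetic read.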"}, "[10]": {"test": "Counterscreen for APE1 Inhibitors: Fluorescent Dye Displacement Validation Assay (AID 1707);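 note: plate controls were ThO with dsDNA and no compound for no effect and ThO without dsDNA for full effect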", "procedure,_shortened": "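ThO 250 nM + dsDNA 50 nM (THF abasic site, 5'-TAMRA), Tris-HCl pH7.5/50mM NaCl/2 mM MgCl2/0.01% Tween-20; compounds pin-transferred; ex 480/em 540 nm endpoint. Neutral = no compound; no-DNA ThO wells = negative control.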"}, "[11]": {"test": "qHTS for differential inhibitors of proliferation of Plasmodium falciparum line 7G8 (AID 1815);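 note: parasite growth measured after three days of incubation; plate controls were vehicle wells for no effect and reference inhibitor wells for full effect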"}, "[12]": {"test": "qHTS for differential inhibitors of proliferation of Plasmodium falciparum line 3D7 (AID 1876); note: potency is the fitted concentration of half-maximal effect"}, "[13]": {"test": "qHTS for differential inhibitors of proliferation of Plasmodium falciparum line Dd2 (AID 1882); note: nearly all actives have a fitted effect of over 65% in size", "procedure,_shortened": "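SYBR Green I DNA fluorescence read-out, ex 485/em 535 nm. Signals were normalized to 0.29 uM artemisinin and DMSO wells, then corrected using vehicle-only plates flanking each stack. Parasite growth ran 72 h in erythrocytes before lysis.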"}, "[14]": {"test": "qHTS for differential inhibitors of proliferation of Plasmodium falciparum line W2 (AID 1883);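 note: potency is the fitted concentration of half-maximal effect; parasites grown with compound for 72 h before lysis and staining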", "conditions": "Plasmodium falciparum W2 proliferation inhibition"}, "[15]": {"test": "qHTS for differential inhibitors of proliferation of Plasmodium falciparum line HB3 (AID 1886);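 note: potency is the fitted concentration of half-maximal effect; parasites grown with compound for 72 h before SYBR Green readout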", "conditions": "Potency: Plasmodium falciparum HB3 proliferation inhibition"}, "[16]": {"target": "Ferritin light chain (Equus caballus) (UniProt P02791)", "sequence (P02791 2-175 limits assumed)": "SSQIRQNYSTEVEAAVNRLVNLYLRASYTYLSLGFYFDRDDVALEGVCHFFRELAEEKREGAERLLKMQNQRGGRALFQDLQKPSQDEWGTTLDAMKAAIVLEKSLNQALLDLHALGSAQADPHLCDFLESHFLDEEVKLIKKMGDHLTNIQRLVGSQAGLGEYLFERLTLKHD", "test": "qHTS Validation Assay for Identification of Novel General Anesthetics (AID 2323); note: % is set by controls: 0 for no effect and ±100 for the full control effect", "procedure,_shortened": "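Normalized fluorescence response, scaled between free 1-AMA and 1-AMA/apoferritin complex, fitted to a four-parameter Hill equation for concentration-effect values. Binding mix: 10 uM horse-spleen apoferritin, 50% saturated 1-AMA in PBS; read 380/535 nm after 10 min.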"}, "[17]": {"conditions": "measured here: cell count channel max response"}, "[18]": {"conditions": "measured here: lipid channel max response"}}, "note": "Values joined by “and” are separate entries in the source; they are usually repeats but may differ in a detail not shown here. Equal values may be shown once. Results filed as inconclusive are left out. Active and inactive are the calls of the source. Unless noted, calls come from the whole dose curve; as a rule, active = well fitted curve in the direction sought with a large enough effect; inconclusive = small, poorly fitted or top-dose-only effect, or another doubt; inactive = no such curve, though single readings can be large; an effect the other way counts as inactive or inconclusive."}
{"smiles": "O=C(O)c1ccc(S(=O)(=O)N(Cl)Cl)cc1", "values": [{"measurement": "outcome", "setting": "[1]", "value": "inactive"}, {"measurement": "outcome", "setting": "[2]", "value": "inactive"}, {"measurement": "Potency", "setting": "[3]", "value": "inactive"}, {"measurement": "activity change, negative = inhibition", "setting": "[4]; at 57.5 µM (top of the series)", "value": "9.84% (inactive)"}, {"measurement": "max response", "setting": "[4]; [17]", "value": 17.1, "unit": "%"}, {"measurement": "max response", "setting": "[4]; [18]", "value": 34.6, "unit": "%"}, {"measurement": "outcome", "setting": "[5]", "value": "inactive"}]}
{"smiles": "COc1cc(NS(=O)(=O)c2ccc(N)cc2)ncn1", "values": [{"measurement": "activity change, negative = inhibition", "setting": "[4]; at 25.7 µM (top of the series)", "value": "1.08% (inactive)"}, {"measurement": "activity change, negative = inhibition", "setting": "[4]; at 57.5 µM (top of the series)", "value": "3.4% (inactive)"}, {"measurement": "max response", "setting": "[4]; [17]", "value": "0.606% and 6.05%"}, {"measurement": "max response", "setting": "[4]; [18]", "value": "1.51% and 9.04%"}]}
{"smiles": "O=C(CCCN1CC=C(n2c(=O)[nH]c3ccccc32)CC1)c1ccc(F)cc1", "values": [{"measurement": "activity change, negative = inhibition", "setting": "[4]; at 25.7 µM (top of the series)", "value": "1.32% (inactive)"}, {"measurement": "activity change, negative = inhibition", "setting": "[4]; at 57.5 µM (top of the series)", "value": "14.6% (inactive)"}, {"measurement": "max response", "setting": "[4]; [17]", "value": "-13.4% and 7.49%"}, {"measurement": "max response", "setting": "[4]; [18]", "value": "-9.23% and 27.6%"}]}
{"smiles": "CCN(CC)CCNC(=O)COc1ccc(OC)cc1", "values": [{"measurement": "activity change, negative = inhibition", "setting": "[4]; at 25.7 µM (top of the series)", "value": "-2.56% (inactive)"}, {"measurement": "activity change, negative = inhibition", "setting": "[4]; at 57.5 µM (top of the series)", "value": "3.31% (inactive)"}, {"measurement": "max response", "setting": "[4]; [17]", "value": "7.9% and 27.2%"}, {"measurement": "max response", "setting": "[4]; [18]", "value": "4.41% and 33.1%"}]}
{"smiles": "CCCN(CCC)S(=O)(=O)c1ccc(C(=O)O)cc1", "values": [{"measurement": "outcome", "setting": "[1]", "value": "inactive"}, {"measurement": "outcome", "setting": "[2]", "value": "inactive"}, {"measurement": "Potency", "setting": "[3]", "value": "inactive"}]}
{"smiles": "COc1ccc(C(Cl)=C(c2ccc(OC)cc2)c2ccc(OC)cc2)cc1", "values": [{"measurement": "outcome", "setting": "[2]", "value": "inactive"}, {"measurement": "Potency", "setting": "[3]", "value": "inactive"}, {"measurement": "outcome", "setting": "[5]", "value": "inactive"}]}
{"smiles": "CCCCN1C[C@H](O)[C@@H](O)[C@H](O)[C@H]1CO", "values": [{"measurement": "outcome", "setting": "[6]", "value": "inactive"}]}
{"smiles": "CC(C)(C)NC[C@H](O)COc1nsnc1N1CCOCC1", "values": [{"measurement": "outcome", "setting": "[7]", "value": "inactive"}, {"measurement": "outcome", "setting": "[8]", "value": "inactive"}, {"measurement": "activity change, negative = inhibition", "setting": "[4]; at 25.7 µM (top of the series)", "value": "-2.08% (inactive)"}, {"measurement": "activity change, negative = inhibition", "setting": "[4]; at 57.5 µM (top of the series)", "value": "1.69% (inactive)"}, {"measurement": "max response", "setting": "[4]; [17]", "value": "10% and 1.77%"}, {"measurement": "max response", "setting": "[4]; [18]", "value": "6.06% and 5.65%"}]}
{"smiles": "CCOc1ccc(NC(C)=O)cc1", "values": [{"measurement": "outcome", "setting": "[1]", "value": "inactive"}, {"measurement": "outcome", "setting": "[2]", "value": "inactive"}, {"measurement": "Potency", "setting": "[3]", "value": "inactive"}, {"measurement": "outcome", "setting": "[5]", "value": "inactive"}]}
{"smiles": "NC(N)=NCc1cccc(I)c1", "values": [{"measurement": "outcome", "setting": "[7]", "value": "inactive"}, {"measurement": "outcome", "setting": "[8]", "value": "inactive"}, {"measurement": "activity change, negative = inhibition", "setting": "[4]; at 57.5 µM (top of the series)", "value": "3.74% (inactive)"}, {"measurement": "max response", "setting": "[4]; [17]", "value": -19.1, "unit": "%"}, {"measurement": "max response", "setting": "[4]; [18]", "value": -12.1, "unit": "%"}, {"measurement": "Potency", "setting": "[9]", "value": "inactive"}, {"measurement": "outcome", "setting": "[10]", "value": "inactive"}, {"measurement": "outcome", "setting": "[11]", "value": "inactive"}, {"measurement": "Potency", "setting": "[12]", "value": "8.91 µM (active)"}, {"measurement": "outcome", "setting": "[13]", "value": "inactive"}, {"measurement": "Potency", "setting": "[14]", "value": "10 µM (active)"}, {"measurement": "Potency", "setting": "[15]", "value": "6.31 µM (active)"}, {"measurement": "outcome", "setting": "[16]", "value": "inactive"}]}
{"smiles": "CN(C)CCC[C@@]1(c2ccc(F)cc2)OCc2cc(C#N)ccc21", "values": [{"measurement": "outcome", "setting": "[7]", "value": "inactive"}, {"measurement": "outcome", "setting": "[8]", "value": "inactive"}, {"measurement": "activity change, negative = inhibition", "setting": "[4]; at 57.5 µM (top of the series)", "value": "0.0614% (inactive) and -1.76% (inactive)"}, {"measurement": "max response", "setting": "[4]; [17]", "value": "5.54% and 6.49%"}, {"measurement": "max response", "setting": "[4]; [18]", "value": "4.25% and 5%"}]}
{"smiles": "CN1CCC[C@@H]1CCO[C@](C)(c1ccccc1)c1ccc(Cl)cc1", "values": [{"measurement": "outcome", "setting": "[7]", "value": "inactive"}, {"measurement": "outcome", "setting": "[8]", "value": "inactive"}, {"measurement": "activity change, negative = inhibition", "setting": "[4]; at 25.7 µM (top of the series)", "value": "-6.95% (inactive)"}, {"measurement": "max response", "setting": "[4]; [17]", "value": -6.75, "unit": "%"}, {"measurement": "max response", "setting": "[4]; [18]", "value": -13.1, "unit": "%"}]}
